Screening data (PubChem)
ALDH1A1 inh: qHTS Assay for Inhibitors of Aldehyde Dehydrogenase 1 (ALDH1A1); Purified ALDH1A1, NADH fluorescence, propionaldehyde substrate; actives 7.3% (n = 220,000); Potency, µM (top dose mostly 75.3 µM), without a hit: top-dose activity, negative = inhibition, most hits filed as inhibitors; Aldehyde dehydrogenase 1A1 (Homo sapiens), P00352;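 also: potency is read from the fitted curve at half-maximal effect; plate controls were no enzyme wells and a reference inhibitor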
Target sequence (P00352 whole entry, looked up): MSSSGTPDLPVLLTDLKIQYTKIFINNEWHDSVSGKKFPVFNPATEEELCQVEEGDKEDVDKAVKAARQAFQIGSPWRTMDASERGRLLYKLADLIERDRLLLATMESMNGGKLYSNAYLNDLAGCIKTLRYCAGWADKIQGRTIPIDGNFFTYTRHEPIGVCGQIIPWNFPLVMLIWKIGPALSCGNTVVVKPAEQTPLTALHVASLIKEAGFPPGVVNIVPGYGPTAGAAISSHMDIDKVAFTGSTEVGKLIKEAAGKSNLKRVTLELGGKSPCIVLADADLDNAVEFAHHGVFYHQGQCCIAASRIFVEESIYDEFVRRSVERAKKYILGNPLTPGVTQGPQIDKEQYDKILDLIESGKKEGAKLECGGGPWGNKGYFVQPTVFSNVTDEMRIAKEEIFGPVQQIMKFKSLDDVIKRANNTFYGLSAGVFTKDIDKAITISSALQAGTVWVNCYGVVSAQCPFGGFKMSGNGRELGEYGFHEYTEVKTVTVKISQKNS
IMPase Li cell: qHTS Assay for Identifying the Cell-Membrane Permeable IMPase Inhibitors: Potentiation with Lithium. CHO-M1 cells, IP1 TR-FRET (IP-One), carbachol + lithium. Potency, µM (highest dose often 59.4 µM), for the others: at the highest dose activity, negative = IMPase inhibition, most hits filed as inhibitors. actives 0.35% (n = 210,000); active = well fitted inhibition curve with a large enough effect; inconclusive = small, poorly fitted or top-dose-only effect; inactive = no such curve, though single readings can be large or run the other way;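 also: IP1 builds up when IMPase is blocked and the TR-FRET signal falls; potency is read from the fitted curve at half-maximal effect; plate controls were basal vehicle for no effect and high inhibitor control for full effect; nearly all actives have a fitted effect of over 50% in size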
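Concentration–response in CHO-M1 cells, lithium-potentiated; 30 min at 37C. IP1 detected by competitive TR-FRET after 10 min lysis at RT. Hill-fitted AC50.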
IMPase cell inh: qHTS Assay for Identifying the Cell-Membrane Permeable IMPase Inhibitors; Inositol monophosphatase 1 (Rattus norvegicus), P97697; CHO-M1 cells, IP1 accumulation, HTRF TR-FRET ratio; inhibition (IP1 accumulation), % at 46.1 µM; 120,000 tested, under 10 active; active = well fitted curve in the direction sought with a large enough effect in the signal ratio, not every such curve was filed as active; inconclusive = small, poorly fitted or top-dose-only effect, or a change in a side signal; inactive = no such curve, though single readings can be large or run the other way; the % refers to the signal ratio;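 also: cells stimulated with carbachol in lithium chloride buffer; plate controls were DMSO basal wells for no effect and reference inhibitor wells for full effect; higher means more IMPase inhibition seen as more IP1 and lower FRET ratio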
Target sequence (P97697 whole entry, looked up): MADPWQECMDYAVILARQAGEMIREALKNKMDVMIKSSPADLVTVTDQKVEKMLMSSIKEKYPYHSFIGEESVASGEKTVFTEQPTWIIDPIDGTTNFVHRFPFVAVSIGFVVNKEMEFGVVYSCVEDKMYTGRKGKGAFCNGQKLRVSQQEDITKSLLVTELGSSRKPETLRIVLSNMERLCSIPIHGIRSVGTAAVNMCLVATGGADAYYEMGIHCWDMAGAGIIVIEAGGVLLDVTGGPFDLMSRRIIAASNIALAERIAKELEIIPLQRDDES
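Cellular IMPase inhibition is scored as a rise in cytosolic IP1, detected by competitive TR-FRET between d2-labelled IP1 and a europium anti-IP1 antibody. M1-expressing CHO cells were stimulated with carbachol for 30 min at 37C, with lithium (50 mM LiCl) present in the buffer.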
PNC inhibitor: High Content Assay for Compounds that inhibit the Assembly of the Perinucleolar Compartment | AID 2417, 2010 | activity change (PNC), negative = inhibition, % at 10 µM | actives 3.1% (n = 140,000) | PC3M PTB-GFP, PNC prevalence imaging, 16 h; stronger effect = lower value;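 active = readout at or below -70, meaning at least 70% loss of cells showing the perinucleolar compartment, a nuclear body marking cancer cells; inconclusive = readout between -30 and a set limit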;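 also: plate controls were DMSO wells for no effect and camptothecin positive control wells for full effect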
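Read-out is percentage of cells bearing a perinucleolar compartment, from automated 20x imaging of fixed, Hoechst-stained PC3M PTB-GFP cells. Cells were seeded 4 h, then exposed 16 h to compound (23 nl of library stock) in duplicate plates.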
HPGD block: qHTS Assay for Inhibitors of HPGD (15-Hydroxyprostaglandin Dehydrogenase); Potency, µM, inactives show at the top dose activity change, negative = inhibition, hits mostly inhibitors; 15-hydroxyprostaglandin dehydrogenase [NAD(+)] (Homo sapiens), P15428; actives 4.3% (n = 150,000); purified HPGD, NADH fluorescence kinetic, PGE2 substrate; AID 894, 2007; also: potency is read from the fitted curve at half-maximal effect
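NADH formation kinetics: reaction with 30 uM PGE2 and 1 mM NAD+ (final), 20 nM enzyme, Tris-HCl pH 8 with Tween 20, after 15 min compound preincubation at room temperature. Fluorescence change, last versus first of five reads.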
Numbers without * were called inactive; ? = inconclusive; / = not tested or not shown; [ ] = dose if it differs, or a comment. Only some compounds are listed: those with a hit (about 11% of all), similar ones and a draw of the others. Unless noted, calls follow the shape of the dose curve; as a rule, active = well fitted inhibition curve with a large enough effect (not every such curve was filed as active); inconclusive = small, poorly fitted or top-dose-only effect, or another doubt; inactive = no such curve, though single readings can be large or run the other way. Unless noted, % is scaled to controls: 0 for no effect and ±100 for the full control effect.

SMILES	ALDH1A1 inh	IMPase Li cell	IMPase cell inh	PNC inhibitor	HPGD block
COc1cc(C(=O)NNC(=O)c2ccc(NC(C)=O)cc2)cc(OC)c1OC	4.9%	3.2%	/	/	/
O=C(NCc1cccs1)C1CCCN(S(=O)(=O)c2cccs2)C1 (configuration not stated)	-0.5%	14.8%[38.3 µM]	14.2	-25.4	-10.3%
CC(C)(C)C1CCc2c(sc(NC(=O)CCC(=O)O)c2C(=O)Nc2ccccc2C(F)(F)F)C1 (configuration not stated)	/	/	6.4	/	/
CN(C1CCS(=O)(=O)C1)S(=O)(=O)c1ccccc1 (configuration not stated)	-5.5%	6.9%	/	/	/
COc1ccc(-c2c(C#N)c(N)nc3sc(C(=O)c4ccccc4)c(N)c23)cc1	3.98µM*	?	?	-17.4	?
COC(=O)Nc1nc(-c2ccccc2)c(C(=O)c2ccccc2)s1	0.8%	24.4%[38.3 µM]	1.8	-98.1*	-16.6%
O=C(CSc1nnnn1-c1cccc2ccccc12)Nc1ccc(N2CCOCC2)c(Cl)c1	1.78µM*	22.5%[38.3 µM]	-5.1	60.5	-6.4%
Cc1ccc(S(=O)(=O)NCC2CCC(C(=O)NCc3cccs3)CC2)cc1 (configuration not stated)	0.794µM*	-2.5%	/	/	/
O=C(O)CC1=C(O)C(=O)N(c2ccccc2)C1c1ccccc1 (configuration not stated)	6.31µM*	31.6%[38.3 µM]	3.7	-18.3	-15.5%
Cc1[nH]c2ccccc2c1C1=NNC(=Nc2ccc(F)cc2)SC1	20µM*	11.4%	-0.8	-1.2	-4.4%
Oc1c(Cl)cc(Cl)cc1C1=NNC(c2ccc(Cl)cc2)C1 (configuration not stated)	6.31µM*	-1.9%	/	/	/
COc1ccc(/C=C/C(=O)/C=C/c2ccc(OC)cc2OC)c(OC)c1	?	9.9%	/	/	-21.1%
COc1ccc(NC(=O)CSc2nc(-c3ccc(OC)cc3)[nH]c2-c2ccc(OC)cc2)cc1	/	/	-9.1	/	/
O=C(Cn1ncc(Cl)c(Cl)c1=O)N1CCc2ccccc21	10µM*	?	/	/	/
COc1ccc(N2C(=O)CSC23CCCCC3)cc1	14.1µM*	13.0%	-6.2	306.2	-15.7%
O=C(NCCCn1cccn1)c1cc(COc2ccc(F)cc2Cl)on1	6.8%	5.5%	/	/	/
Cc1ccc(C(=O)Nc2nnc(-c3ccc(C(C)(C)C)cc3)s2)cc1	?	3.55µM*	?	-12.8	?
[O-]/[N+](=C/c1ccc(F)cc1)c1ccc(Cl)cc1	6.31µM*	27.6%[38.3 µM]	-0.5	-26.7	-15.3%
CC(/C=N/n1cnnc1)=C\c1ccco1	?	5.4%	-5.1	-100.0*	-13.5%
O=C(COc1ccc(S(=O)(=O)NC2CCCCC2)cc1)NC1CCCCC1	-11.2%	15.0%	20.2	21.4	2.3%
COc1ccc(/C(C)=N\O)cc1OC	-1.5%	/	/	/	/
CCc1ccccc1NCC(=O)Nc1ccccc1C(=O)OC	?	/	-2.7	-16.8	/
CC1CCCC(C)N1C(=O)Cc1ccccc1 (configuration not stated)	?	49.0%[38.3 µM]	9.1	-1.9	20µM*
CC(C)NC(=O)N1CC2(CCN(C(=O)c3cc(C(F)(F)F)cc(C(F)(F)F)c3)CC2)C1	7.0%	2.4%	/	/	-1.2%
CC(=O)Nc1cccc(C(=O)/C=C/c2ccco2)c1	10µM*	7.4%[38.3 µM]	5.1	22.4	?
SMILES	ALDH1A1 inh	IMPase Li cell	IMPase cell inh	PNC inhibitor	HPGD block
COc1ccc(C2C(C(=O)N3CCN(c4ccccc4)CC3)c3ccccc3C(=O)N2C)cc1OC (configuration not stated)	?	-1.9%	-2.2	34.9	-7.6%
Fc1ccc(-n2c(Cc3ccccc3)nnc2SCc2nc(-c3cccs3)no2)cc1	14.1µM*	33.3%[38.3 µM]	1.6	?	-17.9%
O=[N+]([O-])c1ccc(/C=C2\CCC(C3=CCCC3)=C2N2CCOCC2)cc1	14.1µM*	4.9%	/	65.5	-14.4%
COc1cccc(-c2csc(NC(C)=O)n2)c1	11.2µM*	9.3%	-16.6	-5.1	?
Cc1nn(-c2ccccn2)c(C)c1Oc1ccccc1O	-7.9%	14.9%[38.3 µM]	9.2	-21.0	14.1µM*
Cc1csc(NC(=O)c2ccccc2O)n1	?	-12.8%[38.3 µM]	7.3	15.5	?
CN(C)S(=O)(=O)N1CCN(C(=O)N(c2ccccc2)c2ccccc2)CC1	?	-12.1%[38.3 µM]	5.7	?	-3.7%
Cn1c(SCC(=O)NCc2ccco2)nc2ccccc2c1=O	-3.2%	22.5%[38.3 µM]	-1.2	-19.5	-6.7%
O=C(O)c1nn(-c2ccccc2-c2n[nH]c(=O)[nH]c2=O)c(=O)[nH]c1=O	5.9%[13.5 µM]	-7.8%	/	/	-7.5%
Cc1ccc(C(=O)Nc2ccccc2C(=O)O)cc1NC(=O)COc1c(C)cccc1C	8.91µM*	22.5%	/	/	/
CC(C)Oc1cccc(C2CC(=O)Nc3cc4c(cc32)OCO4)c1 (configuration not stated)	/	/	5.1	/	/
CCOC(=O)C1CCCN(S(=O)(=O)c2ccc(S(N)(=O)=O)cc2)C1 (configuration not stated)	?	-3.5%	/	/	/
COC(=O)c1ccc(N2C(=O)CC(NCc3ccccc3)C2=O)cc1 (configuration not stated)	?	23.5%[38.3 µM]	0.2	0.6	-11.4%
CCCCCC(=O)N(O)C1CC(=O)N(c2ccccc2)C1=O (configuration not stated)	0.794µM*	-5.2%[38.3 µM]	-11.2	36.1	15.8µM*
COc1cc(/C=C2/C(=N)N3OC(C)=CC3=NC2=O)ccc1OC(=O)c1ccco1	5.62µM*	?	/	/	/
Cc1noc(C)c1COc1ccc(C(=O)OCC(=O)NCc2ccccc2Cl)cc1	-6.1%	-0.6%	/	33.4	-13.1%
CN(CC#CC(O)(c1ccccc1)c1ccccc1)C(C)(C)C	11.7%	/	/	/	/
COc1ccc(CCNC2=C(Cl)C(=O)N(CCc3ccccc3)C2=O)cc1OC	?	49.0%[38.3 µM]	4.0	-20.0	-20.2%
Cc1ccccc1C(=O)N1CCN(c2ccc([N+](=O)[O-])c(N3CCOCC3)c2)CC1	?	-7.5%[38.3 µM]	-1.7	-6.8	-2.9%
CCOC(=O)CN1C(=O)C(=O)c2cccc(C)c21	0.0251µM*	2.9%	0.4	?	-14.7%
O=C(O)CCN1C(=O)/C(=C\c2ccncc2)SC1=S	-13.5%	5.4%	/	/	/
Cc1cccc(-c2ccc(-c3cc(=O)oc4cc(C)cc(C)c34)cc2)c1	8.3%	6.9%	/	/	-3.5%
O=C(c1ccc(S(=O)(=O)c2ccc(F)cc2)c([N+](=O)[O-])c1)N1CCCCCC1	-2.6%	15.5%	6.7	-119.3*	-14.3%
CCOC(=O)c1c(C)n(C)c2ccc(OC)c(NC(=O)CN3CCSCC3)c12	2.5%	4.0%[38.3 µM]	1.4	-104.9*	-7.6%
